Compound activity: PubChem, National Center for Advancing Translational Sciences (NCATS)
Most compounds without a hit are left out; they make up all but 8% or so of the library.
Marburg entry inh: qHTS for inhibitors of binding or entry into cells for Marburg Virus; Potency, µM (titrated, usually from 37.8 µM), inactives show at the top dose activity change, negative = inhibition, most hits filed as inhibitors; Marburg virus pseudotyped entry inhibition, cell reporter; hit rate 1.8% among 300,000; calls by dose curve; tested in HEK293 cells; further: potency means the concentration at half of the fitted maximal effect; on the % scale 0 is the no-effect control and ±100 the full control effect
HCMV antiviral: qHTS Assay for inhibitors of the human cytomegalovirus (HCMV). AID 1259415, 2018. hit rate 4.5% among 410,000. HFF cells, HCMV-luciferase reporter, 72 h; hits give low values. activity change, negative = inhibition, % at 57.5 µM; in the data active means activity change below about -60%; inconclusive means no clear call, values can overlap the other calls; inactive means above about -39%; further: on the % scale 0 is the no-effect control and ±100 the full control effect
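Luciferase read-out from HCMV-luciferase-infected HFFs (MOI 1 PFU/cell) 72 h post infection at 37C; compounds added after 16 h cell attachment; activity normalized between buffer-only basal and Salinomycin (10uM) inhibitor controls.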
LASV entry inh: qHTS for Inhibitors of binding or entry into cells for Lassa Virus; Potency, µM (top dose mostly 37.9 µM), without a hit: top-dose activity change, negative = inhibition, actives largely listed as inhibitors; hit rate 1.2% among 300,000; Lassa virus pseudotype entry inhibition, cell reporter; calls by dose curve; tested in HEK293 cells; further: potency means the concentration at half of the fitted maximal effect; on the % scale 0 is the no-effect control and ±100 the full control effect; nearly all actives have a fitted effect of over 50% in size
FMDV antiviral: High Throughput Screening for Foot and Mouth Disease Virus Antivirals; FMDV antiviral cell-based qHTS; Potency, µM (highest dose often 57.9 µM), for the others: at the highest dose activity change, negative = inhibition, usual class: inhibitors; hit rate 1.2% among 410,000; AID 1159524, 2015; calls by dose curve; tested in HEK293T cells; further: read-out not given here; potency means the concentration at half of the fitted maximal effect; on the % scale 0 is the no-effect control and ±100 the full control effect; nearly all actives have a fitted effect of over 45% in size
SARS PLpro yeast: qHTS of Yeast-based Assay for SARS-CoV PLP; hit rate 0.19% among 330,000; AID 485353, 2010; S. cerevisiae expressing SARS-CoV PLpro, growth rescue; Potency, µM (highest dose often 32.9 µM), for inactives: at the top dose activity, positive = growth rescue, usual class: activators; calls by dose curve; further: potency means the concentration at half of the fitted maximal effect; 0% is about no effect; nearly all actives have a fitted effect of over 55% in size
HCV inh: qHTS Assay for Inhibitors of Hepatitis C Virus (HCV); AID 651820, 2012; hit rate 3.4% among 340,000; Huh7.5.1 HCVcc-Cre infection, luciferase reporter, 44 h; Potency, µM (titrated, usually from 41.8 µM), without a hit: at the top dose activity change, negative = inhibition, hits mostly inhibitors; active means well fitted inhibition curve with a large enough effect; inconclusive means small, poorly fitted or top-dose-only effect, or another doubt; inactive means no such curve, though single readings can be large or run the other way; further: potency means the concentration at half of the fitted maximal effect; on the % scale 0 is the no-effect control and ±100 the full control effect
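HCVcc-Cre virus at an moi near 0.5 was added right after compound to cells cultured 4 h from seeding (1,000 cells/well). Luciferase activity was determined 44 h later, 15 min after substrate addition at RT.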
Active calls of the source: *; ? = inconclusive; nt = not tested or not shown; ! = not confirmed by another sample; [ ] = dose if it differs, or a comment.

SMILES	Marburg entry inh	HCMV antiviral	LASV entry inh	FMDV antiviral	SARS PLpro yeast	HCV inh
COc1ccc(Nc2cc(C)nc(NCc3ccccc3)n2)cc1	?	?	?	?	0%	?
Cc1cccc(NC(=O)COC(=O)C2C3CC4OC(=O)C2C4C3)c1C (stereo unspecified)	12%[46.1 µM]	-17	-3%	-1%	2%	10%
C/C(=N\NC(=S)Nc1c(C)cccc1C)c1ccc(OC(F)F)cc1	?	-86*	?	-9%	13%	?
CC(=O)N(C)c1ccc(N=Cc2cc3c(cc2[N+](=O)[O-])OCO3)cc1	7%[46.1 µM]	-25	-18%	-18%	nt	17%
Cn1c(CN2CCCCC2)nc2cc(NC(=O)c3ccc(Cl)cc3)ccc21	21µM*	-67*	19%[46.1 µM]	18µM*!	-4%	4µM*
O=C(NCCSCc1ccccc1)C1CCN(S(=O)(=O)Cc2ccccc2)CC1	-23%[46.1 µM]	-14	-4%[46.1 µM]	-21%	nt	nt
Cc1[nH]c2ccccc2c1/C=N/Nc1nc(Nc2ccccc2)nc(N2CCOCC2)n1	0.33µM*	-99*	5.8µM*	-11%	-21%	?
COCCn1c(C)cc(C(=O)CSc2nnc(C)s2)c1C	?	?	?	7.9µM*	nt	-14%
Cc1ccc(CS(=O)(=O)c2ncc(Cl)c(C(=O)Nc3nc4ccc(F)cc4s3)n2)cc1	-8%[46.1 µM]	-93*	?	?	nt	nt
CCN(C(=O)c1cc(S(=O)(=O)N2CCc3ccccc32)cn1C)c1cccc(C)c1	nt	-74*	?	-5%	nt	nt
Cc1ccc(S(=O)(=O)CCc2nc3ccccc3[nH]2)cc1	3%[46.1 µM]	-69*	?	5%	0%	-1%
Cc1ccc(-n2nc3c(N4CCC(C(=O)N(C)Cc5ccccc5)CC4)nnc(C)c3c2C)cc1	nt	-5	?	-14%	nt	nt
CS(=O)(=O)Nc1cccc(-c2cnc3ccccc3n2)c1	?	134	-55%[46.1 µM]	0%	-3%	-19%
CCOc1ccc(OCC(=O)Nc2c(C(=O)Nc3ccc(C)cc3)oc3ccccc23)cc1	-1%[46.1 µM]	20	-6%[46.1 µM]	15%	nt	nt
COc1ccc(NS(=O)(=O)c2ccc(N3CCOCC3)c(NC(=O)C(C)C)c2)cc1	?	?	-28%	-3%	2%	-9%
Cc1cccc(Nc2ncnc(N)c2[N+](=O)[O-])n1	0%[46.1 µM]	-79*	-4%[46.1 µM]	-13%	1%	11%
CC(=O)c1ccc(C(=O)N2CCc3c(cnc(C)c3CNC(=O)c3ccc4c(c3)OCO4)C2)s1	nt	nt	nt	-7%	nt	nt
Cc1cccc(N2C(=O)NC(=O)/C(=C\c3ccc(N4CCOCC4)cc3)C2=O)c1	16%[46.1 µM]	?	-11%[46.1 µM]	-29%	0%	20%
Cc1c(C(=O)N2CCCCC2)oc2ccc(S(=O)(=O)N3CC(C)CC(C)C3)cc12 (stereo unspecified)	11µM*	nt	?	?	1%	?
COC(=O)c1sc(-c2ccccc2)cc1NC(=O)c1ccccc1	?	?	15%	-21%	6%	5%
Cc1n[nH]c(C)c1CCc1nc2c3ccccc3nc(SCC(=O)Nc3ccc(F)cc3)n2n1	nt	-68*	?	?	nt	nt
CCN(CC)CCCNC(=O)c1sc2ncn(CC(=O)Nc3ccc(C)c(Cl)c3)c(=O)c2c1C	nt	-63*	nt	-8%	-4%	14µM*
C/C(=N/NC(=O)c1ccccn1)c1ccc(O)cc1	nt	73	nt	0%	1%	23%
C=CC[C@@]1(C(=O)OC)C=C[C@@H](C)[C@H](c2ccccc2Br)N1C(=O)C(F)(F)F	-11%[14.2 µM]	nt	2%[14.3 µM]	nt	nt	nt
CCCC(=O)C1=C(c2ccc(C)cc2)N(C(=O)CCC)n2cnnc2S1	nt	-95*	10%[46.1 µM]	-21%	nt	nt
SMILES	Marburg entry inh	HCMV antiviral	LASV entry inh	FMDV antiviral	SARS PLpro yeast	HCV inh
CCc1ccccc1NC(=O)C1(S(=O)(=O)c2ccc(Cl)cc2)CC1	9%[46.1 µM]	0	21%[46.1 µM]	-4%	nt	nt
COc1cc(NC(=O)c2ccc(S(=O)(=O)N(C)c3ccccc3OC)cc2)cc(OC)c1	?	-23	?	20%	-4%	11µM*
CCN(C(=O)COC(=O)c1c(C)c(-c2ccccc2)nc2ccccc12)C1CCS(=O)(=O)C1 (stereo unspecified)	nt	3	nt	-25%	-1%	13µM*
CSc1nnc(C(C)(C)C)c(=O)n1/N=C/c1ccc(Cl)cc1	-2%[14.2 µM]	4	17%	-9%	0%	3%
NS(=O)(=O)c1ccc(N2CCN(CCOc3ccc(Cl)cc3)CC2)nc1	?	-84*	?	?	1%	?
O=C(COc1cccc(C(F)(F)F)c1)Nc1ccc(S(=O)(=O)N2CCCCC2)cc1	-27%[46.1 µM]	-24	?	?	nt	25µM*
CCCc1nc(SCC(=O)N2CCOCC2)c2c(C)c(C)sc2n1	?	-78*	-2%[46.1 µM]	31%	-4%	1%
O=C(CCSCc1cccc(Cl)c1)N1CCN(c2ccc(Cl)cc2)CC1	nt	-63*	?	-21%	nt	nt
CCOCCCNC(=O)CN1C(=O)COc2ccc(S(=O)(=O)N3CCOCC3)cc21	9%[46.1 µM]	?	6%[46.1 µM]	-3%	-2%	14%
O=C(COc1ncnc2ccc(Br)cc12)NC1CCCC1	nt	0	nt	-13%	-5%	-10%
CCCCCn1c(=N)n(CC(O)COc2cccc(C)c2)c2ccccc21 (stereo unspecified)	?	-105*	?	?	nt	nt
C/C=C/c1ccc(OCC(O)CNCCc2ccc(OC)cc2)c(OC)c1 (stereo unspecified)	nt	?	nt	-27%	1%	?
COc1ccc2c(c1)CC(C(=O)NCCN1CCN(c3cccc(C)c3C)CC1)CO2 (stereo unspecified)	nt	-6	-18%[46.1 µM]	?	nt	nt
Cn1c(COc2ccccc2)nnc1SCCSc1nnc(COc2ccccc2)n1C	2%	-65*	-7%	-18%	6%	?
CN(C)c1ccc(-c2[nH][nH]c(=O)c2NC(=O)c2ccccn2)cc1	nt	-61*	nt	1%	nt	nt
CC(=O)OCCN(CCCn1c(-c2ccncc2)nc2ccccc21)c1nc(CN2CCCCC2)cs1	nt	28	nt	-10%	-1%	2.5µM*
Cc1cc(C)c2nc(C(F)(F)F)c(C#N)c(N)c2c1	?	?	13%	-8%	2%	-26%
O=c1nc(SCc2c(F)cccc2Cl)nc(-c2ccccc2)[nH]1	1%[46.1 µM]	19	-9%[46.1 µM]	5%	-4%	20%
CCOc1ccccc1Nc1cc(C)nc2ccccc12	nt	-62*	nt	-19%	nt	nt
Cc1cc(NC(=O)Cn2c(=O)oc3ccccc32)no1	nt	-9	nt	-24%	2%	-2%
CCOc1cc(C=NNC(=O)c2cccc(S(=O)(=O)N3CCCC3)c2)ccc1O	nt	0	nt	?	-2%	-17%
